Bioassay records deposited in PubChem by National Center for Advancing Translational Sciences (NCATS).
Mm-Cpn inhibitor = inhibitors of Methanococcus maripaludis chaperonin TRiC (MmCpn). Potency, µM (series often up to 76.9 µM), most hits filed as inhibitors. purified Mm-Cpn ATPase, ADP Transcreener TR-FRET. 330,000 tested, 0.031% active; note: nearly all actives have a fitted effect of over 80% in size
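25 nM Mm-CPN + cpd, 10 min 37°C; + 10 uM ATP, 30 min 37°C; buffer 30 mM Tris pH 7.4, 100 mM KCl, 5 mM MgCl2, 1 mM DTT; Transcreener ADP HTRF detection 30 min RT.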
TCR activator = activates T cell receptor signaling | 330,000 tested, under 10 active | primary human leukocytes, anti-CD3, IL-2 HTRF, 48 h | Potency, µM (titrated, usually from 9.22 µM), most hits filed as activators
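IL-2 produced over 48 hr by a-CD3 bead-stimulated primary human leukocytes exposed to compounds was detected with a homogeneous time-resolved FRET immunoassay, 665nm acceptor signal after 320nm excitation.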
CCT chaperon mod = changes cytosolic chaperonin activity | purified chaperonin ATPase assay, HTRF ADP detection, 30 min | activity change, % (no concentration beside the values), hits read low | AID 651819 | 360,000 tested, 0.3% active; in the data active = activity change below about -30%
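Nucleotide hydrolysis assay: TRiC at 20–40 nM final (set by batch activity) with 10 uM ATP, 30 min at 37 °C, in presence of 76 uM compound. Detection by competitive ADP HTRF, 30 min ambient.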
TSHR antag = antagonists of human thyroid stimulating hormone receptor. P16473. TSHR-expressing cells, TSH-stimulated cAMP HTRF, 2 h; active compounds read low. activity change, negative = inhibition, % at 11.5 µM. 330,000 tested, 0.2% active;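 active = activity change below a set negative limit, meaning inhibition stronger than a set level, cut at about -70% in these data; inconclusive = activity change between two set negative limits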
Target sequence (P16473 whole entry, looked up): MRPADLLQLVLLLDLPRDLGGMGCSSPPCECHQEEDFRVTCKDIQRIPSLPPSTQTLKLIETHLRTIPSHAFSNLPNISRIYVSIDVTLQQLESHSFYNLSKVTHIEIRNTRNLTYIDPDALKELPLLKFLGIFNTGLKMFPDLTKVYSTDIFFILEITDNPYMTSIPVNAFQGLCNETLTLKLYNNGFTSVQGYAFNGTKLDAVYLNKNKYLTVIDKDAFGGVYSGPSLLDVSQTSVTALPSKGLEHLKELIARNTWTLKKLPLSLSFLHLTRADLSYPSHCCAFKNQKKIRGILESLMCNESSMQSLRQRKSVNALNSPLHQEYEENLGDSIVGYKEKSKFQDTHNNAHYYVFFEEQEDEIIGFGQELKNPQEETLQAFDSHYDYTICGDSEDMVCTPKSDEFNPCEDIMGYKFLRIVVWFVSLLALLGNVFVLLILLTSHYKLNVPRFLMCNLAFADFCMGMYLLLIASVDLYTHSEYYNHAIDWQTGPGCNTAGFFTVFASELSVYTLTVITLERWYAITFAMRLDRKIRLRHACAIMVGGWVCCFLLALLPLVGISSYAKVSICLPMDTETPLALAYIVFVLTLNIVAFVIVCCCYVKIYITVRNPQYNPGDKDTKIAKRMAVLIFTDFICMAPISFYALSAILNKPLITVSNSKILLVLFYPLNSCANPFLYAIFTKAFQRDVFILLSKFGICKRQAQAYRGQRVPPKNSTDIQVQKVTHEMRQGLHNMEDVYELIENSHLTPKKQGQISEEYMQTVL
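Freshly harvested TSHR cells receive pin-tooled compound, then EC80 TSH at 4nM final. After 2 hours at 37 deg C, antibody in lysis buffer and cAMP-d2 are added; 30 minutes at ambient temperature precede the HTRF read.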
B2AR arrestin = recruits beta-arrestin to the human beta2-adrenergic receptor; AID 492947; 330,000 tested, 0.02% active; Potency, µM (highest dose often 46.1 µM), usual class: activators; P07550; beta-arrestin recruitment to beta2AR, cell-based reporter; note: nearly all actives have a fitted effect of over 65% in size
Each line names hits and unclear results; the compound was inactive in the other large screens. The list is not random: actives were taken first. Their share in the collection is about 0.5%. Unless noted, calls come from the whole dose curve; as a rule, active = well fitted curve in the direction sought with a large enough effect; inconclusive = small, poorly fitted or top-dose-only effect, or another doubt; inactive = no such curve, though single readings can be large; an effect the other way counts as inactive or inconclusive.

OCCN1CCN(c2ncnc3c2ncn3[C@H]2CN(Cc3ccc4c(c3)OCO4)C[C@@H](CO)O2)CC1	none (no result: Mm-Cpn inhibitor, TCR activator, TSHR antag, B2AR arrestin)
CC1(c2nnc(-c3ccncc3)o2)CC(c2ccc([N+](=O)[O-])cc2)=NO1 (configuration not stated)	CCT chaperon mod -62
CC(=O)N1CCC(N(CCN2CCOCC2)C(=S)Nc2c(C)cccc2C)CC1	Mm-Cpn inhibitor inconclusive, CCT chaperon mod -35
CCC(NC(=O)c1ccc2nc(Cc3ccc(OC)cc3)oc2c1)c1ccncc1 (configuration not stated)	CCT chaperon mod -84
CCn1c(-c2cc(-c3cc(C)ccc3C)nc3ccccc23)n[nH]c1=S	CCT chaperon mod -72
CC1(C)C2CCC1(C)C(OC(=O)CSc1nc(N)cc(=O)[nH]1)C2 (configuration not stated)	CCT chaperon mod -70
O=C(Nc1ccc(S(=O)(=O)Nc2ncccn2)cc1)c1ccccc1NS(=O)(=O)c1ccc(F)cc1	none
COc1ccc(S(=O)(=O)N2CCC(Cc3ccccc3)CC2)cc1C(N)=O	none
CCC(=O)Nc1nc(-c2ccc3c(c2)CC(C)N3S(C)(=O)=O)cs1 (configuration not stated)	none
CC(C)Nc1nc(N)c(C(=O)C23CC4CC(CC(C4)C2)C3)s1	none
Oc1c(CN2CCOCC2)cc(COCc2ccccc2)c2cccnc12	B2AR arrestin 5.8µM
CN(C)CCCN(C(=O)/C=C/c1cccs1)c1nc2c(F)cccc2s1	none
Brc1ccc(-c2nc3ccccc3s2)s1	Mm-Cpn inhibitor 40µM
O=C(Nc1cc(F)cc(F)c1)c1sc(Cl)nc1-c1ccccc1	Mm-Cpn inhibitor 50µM
COc1cc(/C=C2\SC(=S)NC2=O)ccc1OS(=O)(=O)c1ccccc1	TSHR antag -74 (no result: CCT chaperon mod)
CC(=O)Nc1nc(=S)ss1	none
Cc1ccc(NC(=O)CCc2nnc3ccc(N4CCN(C)CC4)nn23)cc1F	none
CCn1c(=O)c([N+](=O)[O-])c(NCCN(C)C)c2ccccc21	none
CC[n+]1ccc(/C=C/c2ccc(N(C)C)cc2)c2ccccc21	Mm-Cpn inhibitor inconclusive, TSHR antag -71
CS(=O)(=O)N(Cc1ccccc1)c1ccc(C(=O)N2CCN(c3cccc(Cl)c3)CC2)cc1	TSHR antag -92
COc1ccc(C(=O)c2ncc(C(F)(F)F)cc2Cl)cc1	CCT chaperon mod -146
O=[N+]([O-])c1c(Nc2ccc(O)cc2)cc(Cl)c2nonc12	Mm-Cpn inhibitor inconclusive, TSHR antag -102.1
O=C(NCC(c1ccco1)N1CCCC1)c1cc(S(=O)(=O)N2CCCCC2)ccc1Cl (configuration not stated)	CCT chaperon mod -40 (no result: TSHR antag)
COc1ccc(/C=C/C(=O)N2CCN(C)CC2)cc1OC	TSHR antag -122 (no result: TCR activator)
CCOC(=O)N1CCN(C(=O)CCS(=O)(=O)c2ccc3c(c2)CC(C)N3C(=O)CC)CC1 (configuration not stated)	CCT chaperon mod -77
O=C(NCCc1ccc(F)cc1)c1cc2ccccc2oc1=O	none
COc1ccccc1C(=O)Oc1ccc(C(C)(C)C)cc1	none
O=C(Cn1ccc2ccccc2c1=O)NCCC(=O)NC1CCN(Cc2ccccc2)CC1	CCT chaperon mod -31
C/C(=N\NC(=O)C(O)c1ccccc1)c1cccnc1 (configuration not stated)	none
COc1ccc(NC(=O)CSc2nc3ccc(Nc4nc(N5CCOCC5)nc(N5CCOCC5)n4)cc3s2)cc1	CCT chaperon mod -75
CCn1nc(C)cc1-c1nnc(SCC(=O)Nc2ccccc2)n1CCCOC	none
O=C1C(Cl)=C(Nc2ccc3cn[nH]c3c2)C(=O)c2ccccc21	TSHR antag -90
CC1CCCCN1CCCNC(=O)c1nn(C)c2c1CS(=O)(=O)c1ccccc1-2 (configuration not stated)	none
O=C(O)/C=C/c1ccc(S(=O)(=O)Nc2ccccc2C(=O)Nc2ccc(F)cc2)cc1	TSHR antag -100
COc1ccc(C2CC(c3cccc(Cl)c3)n3nc(N)nc3N2)cc1 (configuration not stated)	Mm-Cpn inhibitor inconclusive
CSc1ccc(C2=CC(=O)C[C@H](c3ccc(F)cc3)C2)cc1	CCT chaperon mod -39
Cc1ccc(NC(=S)N2CCN(Cc3ccc4c(c3)OCO4)CC2)c(C)c1	none (no result: Mm-Cpn inhibitor, TSHR antag, B2AR arrestin)
CC(=NCCCn1ccnc1)c1c(C)[nH]n(-c2ccc([N+](=O)[O-])cc2)c1=O	Mm-Cpn inhibitor 40µM
c1ccn(CCc2ccncc2)c1	none (no result: Mm-Cpn inhibitor, TSHR antag, B2AR arrestin)
CN(C)c1cc(Nc2ccc(O)cc2)c([N+](=O)[O-])c2nonc12	none
Cc1ccccc1C(=O)Nc1nc(=S)ss1	CCT chaperon mod -57
CC1(c2nnc(Cc3ccccc3)o2)CC(c2ccccc2)=NO1 (configuration not stated)	none (no result: Mm-Cpn inhibitor, TSHR antag, B2AR arrestin)
O=C(Cn1ncc2c([nH]c3ccccc32)c1=O)NCC1CCN(Cc2ccc(F)cc2)CC1	TSHR antag -138
Cc1ccc(NC(=O)c2ccc(S(=O)(=O)N3CCOCC3)cc2)c(C)c1	none
CCn1nc(C)cc1-c1nnc(Sc2ncc([N+](=O)[O-])s2)n1C	TSHR antag -92
Cn1nc(C(=O)Nc2ccc(-n3cnnn3)cc2)c2ccccc2c1=O	none
CCN(C(=O)c1cc2c(=O)n3ccccc3nc2n1C)C1CCCCC1	TSHR antag -122.7
COc1ccc(-c2ccnc(-c3ccc(O)cc3)n2)cc1	Mm-Cpn inhibitor inconclusive
Brc1ccc(OCc2ccccc2)c(CNCc2ccncc2)c1	none
CNC1=CC(=O)CC(c2ccccc2)C1 (configuration not stated)	none
CCOc1cc(N2CCOCC2)c(OCC)cc1NC(=O)c1cccc(S(=O)(=O)N2CCOCC2)c1	TSHR antag -88.5
CCOC(=O)C1CCN(CC(=O)Nc2c(C(=O)OC)n(C)c3cccc(C)c23)CC1	none
COc1ccc(/C=C/C(=O)N2CCOCC2)cc1OC	none
O=C(COC(=O)c1cc(-c2cccc3ccccc23)nc2ccccc12)NC1CCS(=O)(=O)C1 (configuration not stated)	Mm-Cpn inhibitor inconclusive, CCT chaperon mod -112
Cc1ccc(NC(=O)CSc2nc3ccc(Nc4nc(N5CCOCC5)nc(N5CCOCC5)n4)cc3s2)cc1	none
Cc1[nH]n(-c2ccc([N+](=O)[O-])cc2)c(=O)c1/C=N/N1CCOCC1	none
O=C(NCCc1ccccc1)c1cc2ccccc2oc1=O	TSHR antag -118.1
CC(=O)c1ccc(OCc2cc(C(=O)N3CCC(c4ccncc4)CC3)no2)cc1	CCT chaperon mod -49
